{
  "source": "PubChem BioAssay AID504366",
  "about": "(National Center for Advancing Translational Sciences (NCATS), 2011)",
  "note": "Calls of active or inactive are those of the source. Calls follow the shape of the full dose curve.",
  "data": [
    {"assay": "Immunofluorescence assay for KAP-1 phosphorylation on Ser824 for Identifying a Potential Treatment of Ataxia-Telangiectasia: SAR for Probe", "conditions": "F2112 A-T fibroblasts, pKAP-1 S824 immunofluorescence", "text": "NIH Chemical Genomics Center [NCGC] NIH Molecular Libraries Probe Centers Network [MLPCN] MLPCN Grant: MH089030-01 Assay Submitter (PI): Wei Zheng and Yosef Shiloh Ataxia-telangiectasia (A-T) is a devastating and progressive disease for which, there is no cure. Although A-T is a multisystem disease, it is stereotyped characterized by its neurological symptoms such as truncal ataxia, due to cerebellar cortical degeneration of the Purkinje and granule cells. Other symptoms of A-T are telangiectasias (dilated blood vessels), primary immunodeficiency, marked sensitivity to ionizing radiation (IR), chromosomal instability and predisposition to cancer. The underlying genetic cause of A-T is null mutations in the ATM (A-T mutated) gene. ATM is a nuclear serine/threonine kinase that functions as a master regulator of the cellular responses to double strand breaks (DSBs) in the DNA. Upon activation by DSBs, ATM phosphorylates a plethora of downstream targets, including KAP-1 on […]. KAP-1 phosphorylation occurs shortly in response to DSBs and mediates global chromatin relaxation, which facilitates DSB repair. To screen for small molecules that will compensate for the loss of ATM in cells derived from A-T patients, we monitored KAP-1 phosphorylation as a readout for ATM-like activity using an AlphaLISA assay.\nqHTS Assay Protocol: 1. […] Plates are the read on InCell.", "values": [
      {"smiles": "CC(=O)c1c(O)c(C)c(O)c(Cc2c(O)c3c(c(C(=O)/C=C/c4ccccc4)c2O)OC(C)(C)C=C3)c1O", "Potency": "10 µM (active)"}
    ]}
  ]
}
